Values joined by “and” are separate entries in the source; they are usually repeats but may differ in a detail not shown here. Equal entries are not always repeated. The campaign covered roughly 5,500 compounds. About 2,000 (36%) were called active. Inconclusive results (about 18%) are left out. Rule as the data show it: active = normalized growth mostly below about 0.91 (no sharp cut-off); inconclusive = no clear call, values can overlap the other calls; inactive = mostly above about 0.92. The list shows a part of the results.
Test: chemical genetic growth profiling, strain panel (AID 1159580);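 also: tested at 20 µM; growth read once vehicle control cultures reached saturation at 30 °C; 1 = growth at the plate median or of vehicle wells; lower values mean less growth of the strain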
Settings: S. cerevisiae deletion strains, growth OD

Measured: normalized growth

O=C(O)CN1C(=O)c2cccc3cccc(c23)C1=O
inactive: locus YAL013W, strain DEP1, stronger effect = lower value 1 | locus YAL021C, strain ccr4, stronger effect = lower value 0.956 | locus YAL026C, strain drs2, stronger effect = lower value 0.987 | locus YAL030W, strain snc1, stronger effect = lower value 0.986 | locus YBL061C, strain skt5, stronger effect = lower value 0.973 | locus YBR009C, strain hhf1, stronger effect = lower value 0.985 | locus YBR021W, strain FUR4, stronger effect = lower value 1 | locus YBR023C, strain chs3, stronger effect = lower value 0.976 | locus YBR171W, strain sec66, stronger effect = lower value 0.968 | locus YBR229C, strain ROT2, stronger effect = lower value 1.01 | locus YBR231C, strain swc5, stronger effect = lower value 0.986 | locus YBR279W, strain paf1, stronger effect = lower value 0.978 | locus YCL011C, strain gbp2, stronger effect = lower value 0.975 | locus YCL016C, strain dcc1, stronger effect = lower value 0.982 | locus YCL029C, strain bik1, stronger effect = lower value 0.978 | locus YCL061C, strain MRC1, stronger effect = lower value 0.985 | locus YCL069W, strain vba3, stronger effect = lower value 0.99 | locus YCR088W, strain abp1, stronger effect = lower value 1.01 | locus YDL005C, strain med2, stronger effect = lower value 0.974 | locus YDL035C, strain GPR1, stronger effect = lower value 0.994 | locus YDL040C, strain nat1, stronger effect = lower value 0.982 | locus YDL074C, strain BRE1, stronger effect = lower value 1.05 | locus YDL101C, strain DUN1, stronger effect = lower value 1.01 | locus YDL134C, strain PPH21, stronger effect = lower value 0.994 | locus YDL185W, strain tfp1, stronger effect = lower value 0.964 | locus YDL192W, strain arf1, stronger effect = lower value 0.991 | locus YDR001C, strain nth1, stronger effect = lower value 0.979 | locus YDR069C, strain doa4, stronger effect = lower value 0.993 | locus YDR101C, strain arx1, stronger effect = lower value 0.998 | locus YDR137W, strain rgp1, stronger effect = lower value 0.938 | locus YDR159W, strain sac3, stronger effect = lower value 0.993 | locus YDR162C, strain NBP2, stronger effect = lower value 0.982 | locus YDR195W, strain ref2 1.01 | locus YDR297W, strain sur2, stronger effect = lower value 0.979 | locus YDR318W, strain mcm21, stronger effect = lower value 0.978 | locus YDR334W, strain swr1, stronger effect = lower value 0.967 | locus YDR335W, strain msn5, stronger effect = lower value 0.985 | locus YDR388W, stronger effect = lower value 0.994 | locus YDR392W, strain spt3, stronger effect = lower value 0.811 | locus YDR502C, strain sam2, stronger effect = lower value 0.998 | locus YEL003W, strain gim4, stronger effect = lower value 0.99 | locus YEL037C, strain rad23, stronger effect = lower value 0.982 | locus YEL061C, strain CIN8 (second series), stronger effect = lower value 0.974 | locus YEL061C, strain CIN8, stronger effect = lower value 1.01 | locus YER015W, strain faa2, stronger effect = lower value 0.998 | locus YER016W, strain bim1, stronger effect = lower value 0.996 | locus YER110C, stronger effect = lower value 0.977 | locus YER111C, strain swi4, stronger effect = lower value 0.975 | locus YER155C, strain BEM2 (second series), stronger effect = lower value 0.954 | locus YER155C, strain BEM2, stronger effect = lower value 0.999 | locus YER167W, strain BCK2, stronger effect = lower value 0.991 | locus YFR010W, strain ubp6, stronger effect = lower value 0.968 | locus YGL078C, strain dbp3, stronger effect = lower value 0.986 | locus YGL086W, strain mad1, stronger effect = lower value 1 | locus YGL167C, strain pmr1, stronger effect = lower value 0.987 | locus YGL173C, strain kem1, stronger effect = lower value 0.983 | locus YGL227W, strain vid30, stronger effect = lower value 0.996 | locus YGL240W, strain doc1, stronger effect = lower value 1 | locus YGL248W, strain PDE1, stronger effect = lower value 1.02 | locus YGL253W, strain hxk2, stronger effect = lower value 0.984 | locus YGR135W, strain pre9, stronger effect = lower value 0.966 | locus YGR252W, strain gcn5, stronger effect = lower value 1.04 | locus YHR013C, strain ard1, stronger effect = lower value 0.909 | locus YHR027C, strain rpn1, stronger effect = lower value 0.985 | locus YHR030C, strain SLT2, stronger effect = lower value 0.99 and 0.965 | locus YHR079C, strain IRE1 (second series), stronger effect = lower value 0.984 | locus YHR079C, strain IRE1, stronger effect = lower value 0.972 | locus YHR094C, strain hxt1, stronger effect = lower value 0.994 | locus YHR129C, strain ARP1, stronger effect = lower value 0.994 | locus YHR142W, strain chs7, stronger effect = lower value 0.944 | locus YHR200W, strain rpn10, stronger effect = lower value 0.972 | locus YIL066C, strain RNR3, stronger effect = lower value 1.01 | locus YIL073C, strain SPO22, stronger effect = lower value 0.897 | locus YIL125W, strain kgd1, stronger effect = lower value 0.989 | locus YIR030C, strain dcg1, stronger effect = lower value 0.985 | locus YJL092W, strain hpr5, stronger effect = lower value 0.981 | locus YJL095W, strain BCK1 (second series), stronger effect = lower value 0.986 | locus YJL095W, strain BCK1, stronger effect = lower value 1.04 and 0.965 | locus YJL115W, strain asf1, stronger effect = lower value 0.982 | locus YJL129C, strain trk1, stronger effect = lower value 0.988 | locus YJL134W, strain LCB3, stronger effect = lower value 0.998 | locus YJL154C, strain vps35, stronger effect = lower value 1.01 | locus YJL164C, strain tpk1, stronger effect = lower value 0.989 | locus YJL166W, strain qcr8, stronger effect = lower value 0.953 | locus YJL168C, strain set2, stronger effect = lower value 0.993 | locus YJL187C, strain SWE1 (second series), stronger effect = lower value 1.04 | locus YJL187C, strain SWE1, stronger effect = lower value 0.976
